Test results from PubChem BioAssay AID1159580 (chemical genetic matrix, 2015).
The whole screen tested about 5,500 compounds, of which about 2,000 (36%) were called active. Not shown: some 18% with an inconclusive outcome. Rule as the data show it: active = normalized growth mostly below about 0.91 (no sharp cut-off); inconclusive = no clear call, values can overlap the other calls; inactive = mostly above about 0.92. Some of the results follow.

Experiment: chemical genetic growth profiling, strain panel (AID 1159580);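 also: tested at 20 µM; growth read once vehicle control cultures reached saturation at 30 °C; 1 = growth at the plate median or of vehicle wells; lower values mean less growth of the strain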
Details: S. cerevisiae deletion strains, growth OD

Measured: normalized growth

O=C(OC1Cc2c(O)cc(O)cc2OC1c1cc(=O)c(O)c2c(O)c(O)cc(C3Oc4cc(O)cc(O)c4CC3O)c2c1)c1cc(O)c(O)c(O)c1 (configuration not stated)
active: locus YJL187C, strain SWE1 (second series), hits give low values 0.0967 | locus YJR043C, strain POL32, hits give low values 0.203 | locus YJR075W, strain HOC1, hits give low values 0.58 | locus YKL190W, strain CNB1, hits give low values 0.126 | locus YKR001C, strain vps1, hits give low values 0.688 | locus YLR039C, strain RIC1, hits give low values 0.17 | locus YLR058C, strain SHM2, hits give low values 0.183 | locus YLR262C, strain YPT6 (second series), hits give low values 0.811 | locus YLR262C, strain YPT6, hits give low values 0.342 | locus YLR268W, strain sec22, hits give low values 0.609 | locus YLR330W, strain CHS5, hits give low values 0.708 | locus YLR342W, strain FKS1 (second series), hits give low values 0.263 | locus YLR357W, strain rsc2, hits give low values 0.744 | locus YLR371W, strain rom2, hits give low values 0.711 | locus YLR418C, strain cdc73, hits give low values 0.356 | locus YML016C, strain PPZ1, hits give low values 0.0879 | locus YML032C, strain rad52, hits give low values 0.879 | locus YMR058W, strain fet3, hits give low values 0.252 | locus YMR223W, strain ubp8, hits give low values 0.761 | locus YMR231W, strain pep5, hits give low values 0.866 | locus YMR307W, strain GAS1, hits give low values 0.339 | locus YNL067W, strain RPL9B, hits give low values 0.486 | locus YNL128W, strain TEP1, hits give low values 0.145 | locus YNL153C, strain GIM3, hits give low values 0.417 | locus YNL209W, strain ssb2, hits give low values 0.749 | locus YNL233W, strain BNI4, hits give low values 0.621 | locus YNR052C, strain pop2, hits give low values 0.648 | locus YOL006C, strain TOP1, hits give low values 0.139 | locus YOL147C, strain pex11, hits give low values 0.865 | locus YOR061W, strain CKA2, hits give low values 0.383 | locus YOR069W, strain VPS5, hits give low values 0.485 | locus YOR106W, strain vam3, hits give low values 0.657 | locus YOR136W, strain idh2, hits give low values 0.906 | locus YOR144C, strain elg1, hits give low values 0.915 | locus YOR184W, strain ser1, hits give low values 0.578 | locus YOR270C, strain vph1, hits give low values 0.638 | locus YOR290C, strain snf2, hits give low values 0.827 | locus YPL051W, strain arl3, hits give low values 0.827 | locus YPL241C, strain CIN2, hits give low values 0.636 | locus YPR167C, strain met16, hits give low values 0.878 | strain wtn01, hits give low values 0.667
inactive: locus YJL187C, strain SWE1, hits give low values 0.95 | locus YKL009W, strain mrt4, hits give low values 1.02 | locus YKL068W, hits give low values 0.996 | locus YKL085W, strain MDH1 (second series), hits give low values 0.994 | locus YKL085W, strain MDH1, hits give low values 0.994 | locus YKL160W, strain elf1, hits give low values 0.969 | locus YKR026C, strain gcn3, hits give low values 0.967 | locus YKR091W, strain srl3, hits give low values 1 | locus YLL001W, strain dnm1, hits give low values 0.967 | locus YLL026W, hits give low values 0.978 | locus YLL041C, strain sdh2, hits give low values 0.989 | locus YLR027C, strain aat2, hits give low values 0.955 | locus YLR102C, strain apc9, hits give low values 0.973 | locus YLR221C, strain rsa3, hits give low values 0.925 | locus YLR258W, strain gsy2, hits give low values 0.946 | locus YLR320W, strain mms22, hits give low values 0.927 | locus YLR342W, strain FKS1, hits give low values 0.929 | locus YLR370C, strain arc18, hits give low values 0.916 | locus YLR384C, strain iki3, hits give low values 0.971 | locus YML120C, strain ndi1, hits give low values 0.952 | locus YML124C, strain tub3, hits give low values 0.958 | locus YMR078C, strain ctf18, hits give low values 0.973 | locus YMR125W, strain sto1, hits give low values 1.03 | locus YMR129W, hits give low values 1 | locus YMR205C, strain PFK2, hits give low values 0.901 | locus YNL071W, strain lat1, hits give low values 1 | locus YNL248C, strain rpa49, hits give low values 0.986 | locus YNL250W, strain rad50, hits give low values 0.99 | locus YNL271C, strain bni1, hits give low values 0.963 | locus YNL298W, strain CLA4, hits give low values 1 | locus YNL307C, strain MCK1, hits give low values 0.93 | locus YNL322C, strain KRE1 (second series), hits give low values 1.02 | locus YNR049C, strain mso1, hits give low values 0.997 | locus YOL012C, strain htz1 0.293 | locus YOR001W, strain rrp6, hits give low values 0.962 | locus YOR070C, strain gyp1, hits give low values 0.938 | locus YOR080W, strain dia2, hits give low values 0.966 | locus YOR083W, strain WHI5, hits give low values 0.937 | locus YOR265W, strain rbl2, hits give low values 0.969 | locus YOR316C, strain cot1, hits give low values 0.958 | locus YPL078C, strain atp4, hits give low values 0.957 | locus YPL106C, strain sse1, hits give low values 0.872 | locus YPL240C, strain hsp82, hits give low values 0.97 | locus YPR119W, strain clb2, hits give low values 0.988 | locus YPR141C, strain kar3, hits give low values 0.993 | locus YPR163C, strain tif3, hits give low values 0.969
